These results are taken from PubChem BioAssay (Tox21).

The structures appear in SMILES notation. Inconclusive results are not listed. Activity calls are given as the source filed them. Unless noted, calls follow the shape of the dose curve; as a rule, active = well fitted curve in the direction sought with a large enough effect in the repeat runs; inconclusive = weak or mixed curves; inactive = no such curve, though single readings can be large; an effect the other way counts as inactive or inconclusive.

The nature of experiment [1]: qHTS RealTime-Glo MT Cell Viability Assay in HEK293 cells - 0 hour (AID 1224880). Also: top concentration of the series differs between compounds; nearly all actives have a fitted effect of over 45% in size. The method in brief:
(§1)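 Kinetic, non-lysing viability readout. Seed HEK293 (600/well) with reagent, incubate 5 h at 37 C/5% CO2, pin 23 nL compound in DMSO, incubate at 37 C, read luminescence at 0, 8, 16, 24, 32, 40 h.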
For orientation: In qHTS, concentration-response curves come from the screen itself.

A short description of experiment [2]: A CellTox Green Cytotoxicity Assay to monitor cytotoxicity in HEK293 cells - 32 hour (AID 1224881). Also: nearly all actives have a fitted effect of over 40% in size. The method in brief:
(§2)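 Real-time, in one plate: 600 HEK293 cells/well with dead-cell DNA dye, pinned compound after 5 h, 37 C incubation over 40 h; viable cells give no appreciable fluorescence.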

Experiment [3] in a line: A CellTox Green Cytotoxicity Assay to monitor cytotoxicity in HepG2 cells - 0 hour (AID 1224882). Also: nearly all actives have a fitted effect of over 35% in size. The method in brief:
(§3)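 Cytotoxicity was tracked as dead-cell DNA fluorescence in HepG2 cells treated with test compounds at 37 C; each time-point value comes from one kinetic series spanning 0, 8, 16, 24, 32 and 40 h.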

Experiment [4] in a line: A CellTox Green Cytotoxicity Assay to monitor cytotoxicity in HepG2 cells - 32 hour (AID 1224883). Also: nearly all actives have a fitted effect of over 50% in size. The method in brief:
as §3

Experiment [5] can be described thus: A CellTox Green Cytotoxicity Assay to monitor cytotoxicity in HEK293 cells - 8 hour (AID 1224884). Also: nearly all actives have a fitted effect of over 35% in size. The essentials: as §2
Experiment [6] can be described thus: qHTS RealTime-Glo MT Cell Viability Assay in HepG2 cells - 16 hour (AID 1224885). Also: nearly all actives have a fitted effect of over 50% in size. The method in brief: (§4)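 Viability was tracked continuously by NanoLuc luminescence from prosubstrate reduced by living HepG2 cells, at successive time points over 40 h of compound exposure. Cells with reagent were preincubated 5 h at 37 °C before compound addition.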
A short description of experiment [7]: qHTS RealTime-Glo MT Cell Viability Assay in HEK293 cells - 24 hour (AID 1224886). Also: top concentration of the series differs between compounds; nearly all actives have a fitted effect of over 50% in size. The essentials:
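Viability tracked continuously by luminescence as live cells reduce a prosubstrate for NanoLuc; HEK293 cells preincubated 5 h, compound-treated at 37 C, and read at 0, 8, 16, 24, 32 and 40 h.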

A short description of experiment [8]: qHTS RealTime-Glo MT Cell Viability Assay in HEK293 cells - 8 hour (AID 1224887). Also: top concentration of the series differs between compounds; nearly all actives have a fitted effect of over 50% in size. The essentials:
as §1

A short description of experiment [9]: A CellTox Green Cytotoxicity Assay to monitor cytotoxicity in HEK293 cells - 16 hour (AID 1224888). Also: nearly all actives have a fitted effect of over 35% in size. The essentials:
as §2

Experiment [10] in a line: qHTS RealTime-Glo MT Cell Viability Assay in HepG2 cells - 0 hour (AID 1224889). Also: nearly all actives have a fitted effect of over 50% in size. The essentials: as §4
Experiment [11] in a line: A CellTox Green Cytotoxicity Assay to monitor cytotoxicity in HepG2 cells - 8 hour (AID 1224890). Also: nearly all actives have a fitted effect of over 45% in size. The method in brief: as §3
The nature of experiment [12]: qHTS assay to identify small molecule antagonists of the estrogen receptor alpha (ER-alpha) signaling pathway using the BG1 cell line in the presence of 0.1 nM 17-beta-estradiol - cell viability counter screen (AID 1259241). Also: nearly all actives have a fitted effect of over 40% in size. Also: potency is read from the fitted curve at half-maximal effect. The method in brief: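 CellTiter-Fluor read (30 min, 37C) on ER-alpha/ERE-luc VM7Luc4E2 cells; 22 hr compound treatment; agonist 0.1 nM E2 final; same-well multiplex.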

A short description of experiment [13]: qHTS assay to identify small molecule antagonists of the androgen receptor (AR) signaling pathway using the MDA cell line in the presence of 0.5 nM R1881 - cell viability counter screen (AID 1259242). Also: nearly all actives have a fitted effect of over 45% in size. The essentials:
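Cells seeded at 3,000/well and allowed 5 hr at 37C, 0% CO2 before compound transfer and R1881 (0.5 nM final) addition; 16 hr later, live-cell protease fluorescence indicated cytotoxicity.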

Experiment [14] deals with Estrogen receptor (Homo sapiens) (UniProt P03372). Kind of experiment: qHTS assay to identify small molecule antagonists of the estrogen receptor alpha (ER-alpha) signaling pathway using the BG1 cell line in the presence of 0.1 nM 17-beta-estradiol (AID 1259244). Also: nearly all actives have a fitted effect of over 50% in size. The method in brief: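 Luciferase signal from VM7Luc4E2 ERE-reporter cells, co-dosed with test compound and 0.1 nM final 17beta-estradiol for 22 h, read with ONE-Glo.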

A short description of experiment [15]: qHTS assay to identify small molecule HDAC inhibitors (AID 1259364).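 Also: wild-type HCT-116 cells with endogenous class I/II HDAC activity; top concentration of the series differs between compounds; nearly all actives have a fitted effect of over 45% in size.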 The essentials: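 HCT-116 wt cells, 1,500/well, overnight attach. Compounds (DMSO) 2 h, 37 °C. HDAC-Glo I/II, 30 min RT. Luminescence.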
A short description of experiment [16]: qHTS assay to identify small molecule HDAC inhibitors - cell viability counter screen (AID 1259365). The essentials: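 To flag cytotoxic hits, 1,500 wild-type HCT-116 cells per well, plated the day before, receive test compounds for 2hr at 37 C before CellTiter-Glo reagent and a luminescence read.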
Experiment [17] can be described thus: qHTS assay to identify small molecule agonists of the sonic hedgehog signaling (Shh) pathway - cell viability counter screen (AID 1259366). Also: nearly all actives have a fitted effect of over 50% in size. Also: potency is read from the fitted curve at half-maximal effect. The method in brief: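 Fluorescence from CellTiter-Fluor reports live cells in this counter screen. NIH/3T3-derived Gli1-Luc reporter cells receive test compounds for 24hr at 37C; reagent goes in at 23hr.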
The nature of experiment [18]: qHTS assay to identify small molecule antagonists of the sonic hedgehog signaling (Shh) pathway - cell viability counter screen (AID 1259367). Also: nearly all actives have a fitted effect of over 55% in size. Also: potency is read from the fitted curve at half-maximal effect. The essentials:
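Cytotoxicity was assessed in parallel with Shh reporter activity by measuring live-cell protease fluorescence (CellTiter-Fluor) in NIH/3T3 cells stably carrying Gli1-Luc, treated with compound under conditioned medium stimulation for 23 hr plus 1 hr reagent incubation.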

In experiment [19] the target is Androgen receptor (Homo sapiens) (UniProt P10275). The experiment is described as follows: qHTS assay to identify small molecule antagonists of the androgen receptor (AR) signaling pathway using the MDA cell line in the presence of 0.5 nM R1881 (AID 1259243). Also: nearly all actives have a fitted effect of over 50% in size. The method in brief: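 Luminescence from an AR/GR-responsive MMTV-luciferase construct in MDA-kb2 breast carcinoma cells, read 30 min after ONE-Glo, following 16 hr co-treatment with compounds and 0.5 nM R1881.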

Experiment [20] is described as follows: qHTS assay to identify small molecule phospholipidosis (PLD) inducers (AID 1259344; active = well fitted curve in the direction sought with a large enough effect; an effect the other way counts as inactive or inconclusive). The method in brief:
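Cells (HepG2, 900 per well) attach for 4 h, receive LipidTOX Red and compound together, incubate 24 h at 37 C, are fixed 30 min with paraformaldehyde/Hoechst, then imaged at one site per well.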

Estrogen receptor (Homo sapiens), sequence (P03372 whole entry, looked up): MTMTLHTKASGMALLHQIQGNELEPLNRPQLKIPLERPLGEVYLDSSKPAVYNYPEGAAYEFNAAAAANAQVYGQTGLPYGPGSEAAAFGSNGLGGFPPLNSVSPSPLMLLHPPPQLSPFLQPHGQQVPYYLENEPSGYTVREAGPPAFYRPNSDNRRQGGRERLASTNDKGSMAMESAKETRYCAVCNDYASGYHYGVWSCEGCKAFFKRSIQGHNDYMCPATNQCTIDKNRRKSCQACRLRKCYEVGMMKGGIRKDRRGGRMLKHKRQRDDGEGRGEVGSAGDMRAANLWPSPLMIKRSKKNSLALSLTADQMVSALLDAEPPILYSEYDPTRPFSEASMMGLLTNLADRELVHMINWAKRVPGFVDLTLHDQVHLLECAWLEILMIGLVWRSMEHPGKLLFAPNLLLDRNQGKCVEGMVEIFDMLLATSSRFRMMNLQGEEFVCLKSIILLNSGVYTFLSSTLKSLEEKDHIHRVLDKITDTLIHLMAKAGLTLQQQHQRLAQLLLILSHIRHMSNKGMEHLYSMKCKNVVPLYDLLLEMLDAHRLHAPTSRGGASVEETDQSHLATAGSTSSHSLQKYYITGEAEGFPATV
Androgen receptor (Homo sapiens), sequence (P10275 whole entry, looked up): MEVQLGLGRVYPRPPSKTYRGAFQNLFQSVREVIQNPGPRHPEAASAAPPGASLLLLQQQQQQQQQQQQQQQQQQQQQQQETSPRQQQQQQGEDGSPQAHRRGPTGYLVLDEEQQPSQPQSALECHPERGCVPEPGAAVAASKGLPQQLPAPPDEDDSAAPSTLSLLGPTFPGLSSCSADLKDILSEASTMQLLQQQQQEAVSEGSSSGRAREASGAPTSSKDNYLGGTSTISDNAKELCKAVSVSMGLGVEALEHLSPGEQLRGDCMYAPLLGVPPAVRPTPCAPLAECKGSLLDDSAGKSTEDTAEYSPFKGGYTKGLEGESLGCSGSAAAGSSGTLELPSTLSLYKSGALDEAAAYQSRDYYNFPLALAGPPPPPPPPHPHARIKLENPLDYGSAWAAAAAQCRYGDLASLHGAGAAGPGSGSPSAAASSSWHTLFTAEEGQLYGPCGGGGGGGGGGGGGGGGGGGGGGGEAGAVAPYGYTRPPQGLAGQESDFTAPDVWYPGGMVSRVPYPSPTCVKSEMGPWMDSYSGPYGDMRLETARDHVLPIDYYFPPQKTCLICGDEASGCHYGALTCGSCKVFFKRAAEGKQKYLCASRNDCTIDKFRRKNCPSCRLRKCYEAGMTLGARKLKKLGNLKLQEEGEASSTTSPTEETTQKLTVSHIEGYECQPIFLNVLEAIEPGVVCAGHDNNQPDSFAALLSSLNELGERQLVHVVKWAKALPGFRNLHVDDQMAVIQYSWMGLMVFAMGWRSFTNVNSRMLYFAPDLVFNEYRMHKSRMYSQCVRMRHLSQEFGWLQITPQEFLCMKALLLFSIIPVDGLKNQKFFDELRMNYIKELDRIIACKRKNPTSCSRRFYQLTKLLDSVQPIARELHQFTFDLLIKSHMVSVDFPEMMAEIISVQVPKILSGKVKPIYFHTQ

`CCNC(=O)C1CC(C)CCC1C(C)C` (configuration not stated): the Potency entry in experiment [1], in experiment [2], in experiment [4], in experiment [5], in [7] and in experiment [8] was “inactive” in each case. The Potency result in experiment [10], in experiment [12], in experiment [14], in [15], in experiment [17] and in [18] was “inactive” each time. Further, the compound was called inactive in experiment [3], in [6], in [9], in [11], in experiment [13] and in [16].

As for `O=C(O)CCSSCCC(=O)O`, the Potency entry in experiment [1], in experiment [2], in [4], in [5], in experiment [7] and in experiment [8] was “inactive” each time. The Potency entry in [10], in experiment [12], in [19], in experiment [14], in [15] and in experiment [17] was “inactive” throughout. The call in experiment [3], in experiment [6], in experiment [9], in experiment [11] and in experiment [16] was inactive.

In the case of `C=C(C)C(=O)OCCOP(=O)(O)OCCOC(=O)C(=C)C`, the Potency result in [1], in experiment [2], in experiment [4], in [5], in [7] and in experiment [8] was “inactive” in each case. Moreover, the Potency entry in experiment [10], in experiment [12], in [14], in [15] and in experiment [17] was “inactive” throughout. Moreover, the result in experiment [3], in [6], in experiment [9], in experiment [11] and in [16] was inactive.

`Nc1ccc([N+](=O)[O-])c(N)c1`: the Potency result in experiment [1], in experiment [2], in experiment [4], in experiment [5], in [7] and in experiment [8] was “inactive” in each case. For the same compound, the Potency entry in [10], in [14] and in experiment [15] was “inactive” throughout. The result in experiment [3], in experiment [6], in experiment [9], in [11] and in experiment [16] was inactive. The values for the Potency in experiment [12], in experiment [17] and in [18] were 53.1 µM (active), 29.9 µM (active) and 33.5 µM (active), respectively.

For `CCCCNc1ccc(C(=O)OCCN(C)C)cc1`, the Potency result in [1], in experiment [2], in [4], in experiment [5], in experiment [7] and in [8] was “inactive” throughout. For the same compound, the Potency result in [10], in [12], in experiment [15], in experiment [17] and in experiment [18] was “inactive” each time. In addition, the result in experiment [3], in [6], in experiment [9], in [11], in experiment [13] and in experiment [20] was inactive. Moreover, in experiment [16], the compound was called inactive.

Consider `On1nnc2ccccc21`, for which the Potency result in experiment [1], in [2], in [4], in [5], in experiment [7] and in experiment [8] was “inactive” each time. The Potency entry in experiment [10], in experiment [12], in [14], in [15], in experiment [17] and in [18] was “inactive” throughout. Besides, the result in [3], in experiment [6], in experiment [9], in experiment [11] and in [16] was inactive.

As to `CCC(C=O)CC`, the Potency entry in experiment [1], in experiment [2], in experiment [4], in experiment [5], in experiment [7] and in [8] was “inactive” each time. For the same compound, the Potency result in experiment [10], in [12], in [15] and in experiment [18] was “inactive” throughout. Besides, the result in [3], in experiment [6], in experiment [9], in experiment [11], in experiment [13] and in [16] was inactive.

As for `Cc1ccc(C=O)cc1C`, the Potency entry in [1], in experiment [2], in experiment [4], in [5], in [7] and in experiment [8] was “inactive” each time. Further, the Potency entry in experiment [10], in [12], in experiment [14], in [15], in experiment [17] and in experiment [18] was “inactive” each time. The compound was called inactive in experiment [3], in experiment [6], in experiment [9], in experiment [11], in [13] and in [16].
